Screens deposited in PubChem by National Center for Advancing Translational Sciences (NCATS).
G9a block: blocks human histone lysine methyltransferase G9a; Q96KQ7; G9a H3K9 monomethylation, AlphaScreen, 2 h; Potency, µM (highest dose often 102 µM), for the others: at the top dose activity, negative = inhibition, hits mostly inhibitors; 350,000 tested, 8.8% active; also: % is scaled to controls: 0 for no effect and ±100 for the full control effect; nearly all actives have a fitted effect of over 75% in size
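AlphaScreen detection with an anti-monomethyl H3K9 antibody quantified product after a 2 h room-temperature reaction containing 500 nM biotinylated H3K9 peptide, 20 µM SAM and 20 nM enzyme, which had been preincubated 15 min with compound.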
BAZ2B block: blocks human BAZ2B. Q9UIF8. AlphaScreen BAZ2B-H3K14Ac peptide displacement. Potency, µM (highest dose often 114 µM), for inactives: at the highest dose activity change, negative = inhibition, actives largely listed as inhibitors. 360,000 tested, 4.4% active. AID 504333; also: % is scaled to controls: 0 for no effect and ±100 for the full control effect; nearly all actives have a fitted effect of over 60% in size
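Inhibition is scored as reduced AlphaScreen emission. The BAZ2B/b-H3(5-23)K14Ac complex (50 nM each) in PBS pH 7.4, 0.01% Tween-20 meets compound (up to 110 uM) for 30 min at RT before bead addition.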
HP1b chromo inh: HP1-beta chromodomain-methylated histone interaction inhibition; Potency, µM (highest dose often 114 µM), without a hit: at the top dose activity change, negative = inhibition, hits mostly inhibitors; AlphaScreen HP1-beta / biotin-H3K9me3 peptide binding; P83916; 390,000 tested, 0.56% active; also: nearly all actives have a fitted effect of over 70% in size
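Compound inhibition of the preformed complex between 50 nM HP1-beta and 50 nM biotinylated H3K9me3 peptide was read by AlphaScreen. Buffer was PBS pH 7.4 with 0.01% Tween-20. Incubations ran 30 min at room temperature, with 10 ug/mL donor/acceptor beads.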
JMJD2A Tudor: blocks the human JMJD2A Tudor domain; AlphaScreen JMJD2A-Tudor / H3K4me3 peptide binding; 390,000 tested, 4.4% active; Potency, µM (highest dose often 114 µM), without a hit: top-dose activity change, negative = inhibition, most hits filed as inhibitors; also: % is scaled to controls: 0 for no effect and ±100 for the full control effect; nearly all actives have a fitted effect of over 50% in size
GLS inh: blocks human kidney-isoform glutaminase activity. Potency, µM (series often up to 45.5 µM), inactives show at the highest dose activity change, negative = inhibition, most hits filed as inhibitors. 410,000 tested, 0.21% active. GLS enzymatic activity, qHTS titration. O94925; also: % is scaled to controls: 0 for no effect and ±100 for the full control effect
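Glutamate formation by hKGA was monitored fluorometrically using coupled glutamate oxidase, HRP and Amplex Red. Substrate was added as 1 mM L-glutamine solution; incubation was 30 min at RT after an initial read.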
* marks the source's active call; other numbers are inactive results; ? = inconclusive; . = no result shown; [ ] = another dose, or the depositor's remark. Sampled rows, rich in hits. Any-hit rate of the full collection: about 10%. Calls follow the shape of the dose curve; as a rule, active = well fitted curve in the direction sought with a large enough effect; inconclusive = small, poorly fitted or top-dose-only effect, or another doubt; inactive = no such curve, though single readings can be large; an effect the other way counts as inactive or inconclusive. Potency is read from the fitted curve at half-maximal effect.

SMILES	G9a block	BAZ2B block	HP1b chromo inh	JMJD2A Tudor	GLS inh
CC1=C(C(=O)OCc2ccccc2)C(c2ccc(C(C)(C)C)cc2)NC(=O)N1CCCCCC(=O)O (stereo not given)	45µM*	50µM*	-8%	-28%	-6%
O=S(=O)(NCCc1cn2ccsc2n1)c1ccc(Cl)cc1	19%[59 µM]	-2%	17%[57 µM]	-21%	-4%
COc1cc(/C=C2\SC(=S)N(NC(=O)c3ccc(O)c(OC)c3)C2=O)ccc1O	35µM*	35µM*	50µM*	56µM*	28%
COc1ccc(S(=O)(=O)N2CCC(N3CCN(c4ccccc4OC)CC3)CC2)cc1	3.2µM*	40µM*	40µM*	1.8µM*	0%
CCCCn1c(N)c(N(CCOC)C(=O)c2cc(-c3ccco3)nc3ccccc23)c(=O)[nH]c1=O	40µM*	50µM*	-38%	40µM*	?
CNc1nc(Cl)nc(Nc2ccccc2)n1	-39%	.	48%	-6%	1%
CC(C)(C)C(=O)N1CCN(c2ccc(NC(=O)c3ccco3)cc2)CC1	5%	-14%	0%	-8%	41%
COc1ccc(-c2c(C(=O)O)nc3ccccc3c2C(=O)O)cc1	?	-28%	2%	25µM*	2%
Cc1ccc(NC(=O)CCCCCNS(=O)(=O)c2ccc(C)cc2)cc1	22%	1%	17%	18%	5%
COc1ccccc1NC(=O)Cn1c(O)c(N=NC(=O)c2ccccc2O)c2ccccc21	45µM*	56µM*	17%	-35%	-2%
O=S1(=O)N[C@@H](c2ccccc2)COc2cc(Br)ccc21	.	.	.	.	0%
CC(CN1CCN(Cc2ccccc2)CC1)c1ccccc1 (stereo not given)	22%[0.501 µM]	-8%	-8%	89µM*	4%
CC1=C(C(N)=O)C(c2ccc(C)cc2)n2nc(SCc3ccccc3F)nc2N1 (stereo not given)	-11%[59 µM]	-4%	25%	-5%	-12%
CC1Cn2c(nnc2C23CC4CC(CC(C4)C2)C3)S1 (stereo not given)	0%[12.7 µM]	-6%	31%	1%	0%
O=C(Nc1ccc2nc(-c3ccccc3)[nH]c2c1)c1cccs1	?	-6%	12%	-20%	1%
O=[N+]([O-])c1ccc(O)c(C=Nc2cccc3ccccc23)c1	50µM*	-11%	-11%	-21%	-4%
COC(=O)c1ccc2c(=O)n(CCN3CCOCC3)c(=S)[nH]c2c1	-47%[12.7 µM]	-1%	18%	56µM*	13%
COc1ccccc1Nc1c2c(nc3ccc(NC(=O)/C=C/c4cccc(OC)c4OC)cc13)CCCC2	11µM*	?	-6%	?	7%
CCn1ccnc1C(O)c1ccc(N(C)C)cc1 (stereo not given)	32µM*	?	-5%	?	44%
CCCC(=O)OCC(=O)Nc1ccc2c(c1)OCO2	-16%	-2%	14%	-1%	2%
COc1ccc(-c2nn(C)c(=O)[nH]2)cc1	6%	3%	50%	-8%	-3%
COc1ccc(-n2c(SCC(=O)NCc3ccccc3)nc3n[nH]c(C)c3c2=N)cc1	10%[59 µM]	10%	8%	-12%	3%
S=C(NN=C1C2CC3CC(C2)CC1C3)Nc1ccccc1	?	?	?	50µM*	5%
COc1cc(OC)cc(C(=O)N2CCN(C3CCC(C)CC3)CC2)c1 (stereo not given)	.	.	?	56µM*	1%
CCc1ccc([C@@H]2C[C@H]3[C@@H](CN2S(=O)(=O)c2ccc(C)cc2)C(=O)C[C@@H](c2cccc(Cl)c2)N3S(=O)(=O)c2ccc(C)cc2)cc1	.	.	.	.	0%
Cc1ccc(S(=O)(=O)N/N=C\c2ccc(Cl)c([N+](=O)[O-])c2)cc1	7.9µM*	?	-4%	?	11%
COc1ccc(N2CCN(c3nc4c(c(=O)n(C)c(=O)n4C)n3Cc3ccccc3)CC2)cc1	-49%[12.7 µM]	45µM*	?	56µM*	44%
